# High-throughput results from PubChem BioAssay.
# Shown are actives, neighbours in structure and some others; about 3.3% of the full set was active somewhere.
# RE007 growth inh: qHTS Assay for Inhibitors of the HIV-1 protein Vpr; actives 0.21% (n = 360,000); S. pombe RE007 Vpr strain, BacTiter-Glo ATP luminescence, 24 h; Potency, µM (doses to about 92.2 µM), actives largely listed as inhibitors; active = well fitted falling curve with a large enough effect; inconclusive = small, poorly fitted or top-dose-only effect; inactive = no such curve, though single readings can be large or run the other way; also: nearly all actives have a fitted effect of over 50% in size
#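 Fission yeast strain RE007, carrying one chromosomally integrated HIV-1 vpr copy, was seeded at OD 0.01 in PMG+AL medium with 23 nL pinned compound. After 24 h at 30 °C and 99% humidity, viability was read by BacTiter-Glo luminescence.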
# Sm TGR block: qHTS Assay for the Inhibitors of Schistosoma Mansoni Peroxiredoxins | purified TGR, DTNB reduction, TNB absorbance 405 nm | AID 485364, 2010 | actives 3% (n = 360,000) | Potency, µM (highest dose often 114 µM), actives largely listed as inhibitors | Schistosoma mansoni thioredoxin glutathione reductase (TGR), Q962Y6; also: nearly all actives have a fitted effect of over 60% in size
#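 Kinetic colorimetric format: TGR-catalysed, NADPH-driven DTNB reduction monitored via TNB absorbance. Enzyme dispensed at 20 nM; compound exposure 15 min at room temperature before reaction start.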
# FBPA Giardia inh: qHTS Assay for Inhibitors of Fructose-1,6-bisphosphate Aldolase from Giardia Lamblia | purified Giardia FBPA | Potency, µM (series often up to 59.6 µM), most hits filed as inhibitors | actives 0.71% (n = 290,000); also: nearly all actives have a fitted effect of over 55% in size
#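 40 nM FBPA preincubated 10 min at RT with compound (up to 57.5 uM final), then substrate plus GAPDH/TPI/NAD/arsenate coupling and diaphorase/resazurin added. Fluorescence read after 20 min at RT, 525/598 nm.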
# LmPK inhibitor: qHTS Assay for Inhibitors of Leishmania Mexicana Pyruvate Kinase (LmPK); Potency, µM (series often up to 57.5 µM), actives largely listed as inhibitors; purified LmPK, Kinase-Glo ATP luminescence, 1 h; actives 0.37% (n = 290,000); Q27686
# Target sequence (Q27686 whole entry, looked up): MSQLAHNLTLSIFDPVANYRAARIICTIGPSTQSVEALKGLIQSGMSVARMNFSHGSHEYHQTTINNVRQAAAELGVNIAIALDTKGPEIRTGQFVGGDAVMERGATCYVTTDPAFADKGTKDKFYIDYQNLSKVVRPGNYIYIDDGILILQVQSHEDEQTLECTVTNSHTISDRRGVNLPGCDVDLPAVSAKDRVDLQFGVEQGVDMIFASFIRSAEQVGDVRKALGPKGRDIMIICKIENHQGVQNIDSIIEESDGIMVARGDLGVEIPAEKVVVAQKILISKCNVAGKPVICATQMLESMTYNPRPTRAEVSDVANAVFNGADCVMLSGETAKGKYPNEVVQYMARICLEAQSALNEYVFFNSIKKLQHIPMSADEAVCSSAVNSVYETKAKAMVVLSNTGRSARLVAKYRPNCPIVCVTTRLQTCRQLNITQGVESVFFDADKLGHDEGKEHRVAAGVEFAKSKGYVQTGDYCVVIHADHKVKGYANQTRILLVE
#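 Kinase-Glo luminescence read after 1 h RT reaction of 0.1 nM LmPK with 0.5 mM PEP and 0.1 mM ADP. Activity scaled between uninhibited and enzyme-free controls.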
# Tb PYK inh: qHTS of Trypanosoma Brucei Inhibitors | Potency, µM (titrated, usually from 76.8 µM), hits mostly inhibitors | TbPYK enzyme, Kinase-Glo Plus ATP luminescence, 45 min | pyruvate kinase (Trypanosoma brucei), Q57TT1 | actives 0.12% (n = 410,000); also: nearly all actives have a fitted effect of over 50% in size
#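 Screened from lowest to highest concentration, compounds were pinned into TbPYK/substrate mixtures, and ADP (130 uM final) was added. Plates sat at room temperature for 45 min prior to Kinase-Glo Plus detection by luminescence.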
# Numbers stand for hits; - = inactive; ? = inconclusive; . = no result shown; [ ] = another dose, or the depositor's remark. Unless noted, calls follow the shape of the dose curve; as a rule, active = well fitted curve in the direction sought with a large enough effect; inconclusive = small, poorly fitted or top-dose-only effect, or another doubt; inactive = no such curve, though single readings can be large; an effect the other way counts as inactive or inconclusive.
SMILES,RE007 growth inh,Sm TGR block,FBPA Giardia inh,LmPK inhibitor,Tb PYK inh
O=C1c2cccc3c([N+](=O)[O-])ccc(c23)C(=O)N1c1ccc(Cl)cn1,?,14µM,-,-,-
N/C(CS(=O)(=O)c1ccccn1)=N\OC(=O)c1ccccc1Cl,-,40µM,-,-,-
CCOc1ccc(C(NC(=O)/C=C/c2ccco2)c2ccc(OC)c(OC)c2)cc1 (stereo unspecified),-,44.7µM,-,-,-
Cc1c(NC(C)c2cc(Cl)ccc2O)c(=O)n(-c2ccccc2)n1C (stereo unspecified),-,?,-,-,-
CCOc1ccc(N2C(=O)CC(SC(=NC)Nc3ccc4c(c3)OCO4)C2=O)cc1 (stereo unspecified),-,-,-,-,-
Cc1nn(-c2ccccn2)c2c1C(=O)C(Br)CC2 (stereo unspecified),-,2.51µM,5µM,-[11.5 µM],?
CC(=O)n1cc([C@H]2C=C(C(=O)N3CCN(Cc4ccccc4)CC3)O[C@@H](OCc3ccc(CO)cc3)C2)c2ccccc21,-,17.8µM,?,-,-
COc1cc(CN(C)CC2CCCN(CCc3cccc(C(F)(F)F)c3)C2)ccc1O (stereo unspecified),-,28.2µM,-,-,-
COc1ccc(NC(=O)N2CCCC3(CCN(S(C)(=O)=O)CC3)C2)cc1,.,.,-,.,-
COC(=O)/C(=C/c1c[nH]c2ccccc12)[N+](=O)[O-],-,45µM,-,-,-
c1ccc(C2c3[nH]c4ccccc4c3CCN2Cc2cccn2-c2ccccn2)nc1 (stereo unspecified),-,50.1µM,-,-,-
CCOc1ccc(NC(=O)/C=C/c2ccccc2)c([N+](=O)[O-])c1,-,-,-,-,-
O=c1[nH]c(Nc2ccccn2)cc2ccccc12,-,.,.,.,-
Oc1cccc(C(Nc2ccccn2)c2ccc3cccnc3c2O)c1Cl (stereo unspecified),.,3.2µM,.,.,-
CC1CCN(CC(=O)Nc2cccc([N+](=O)[O-])c2)CC1,-,-,-,-,-
N#Cc1ccc(NC2=NS(=O)(=O)c3ccccc32)cc1,.,-,.,.,-
CCOC(=O)c1sc(NCC2CCCO2)nc1C (stereo unspecified),-,-,-,-,-
COc1ccccc1-c1cc(C(F)(F)F)nc(S(=O)(=O)CCCC(=O)N2CCOCC2)n1,-,32µM,-,-,-
Cc1cccc(N2C(=O)NC(=O)/C(=C/c3cc4c(cc3[N+](=O)[O-])OCO4)C2=O)c1,-,2.2µM,-,-,?
Cc1ccc(C2=NN(C(=O)CCl)C(c3ccco3)C2)o1 (stereo unspecified),-,7.1µM,-,-,-
CC1CC(C)CN(S(=O)(=O)N2CCCC(C(=O)NC(C)c3ccccc3)C2)C1 (stereo unspecified),-,-,-,-,-
Cc1[nH]c2ccccc2c1C1=CC(=O)C=CC1=O,25.1µM,.,.,.,3.98µM
O=C1CS/C(=N/N=C/c2ccccc2)N1c1ccc(O)cc1,-,-,-,-,-
COC(=O)c1cn[nH]c1NC(=S)Nc1ccccc1C,-,45µM,-,-,-
CCCCCCCCC#Cc1nc(C)ccc1OC,-,.,-,.,-
SMILES,RE007 growth inh,Sm TGR block,FBPA Giardia inh,LmPK inhibitor,Tb PYK inh
Cc1snc(SCC(=O)c2ccc([N+](=O)[O-])cc2)c1C#N,?,-,?,-,35µM
O=C(Cc1ccccc1)Nc1ccc(N2CCCC2)cc1,-,?,-,-,-
O=C(/C=C/c1ccc(OC2CSC2)cc1)c1ccccc1,?,-,-,25µM,?
CS(=O)(=O)Nc1cccc(C2=NN(S(=O)(=O)c3ccccc3)C(c3ccco3)C2)c1 (stereo unspecified),-,20µM,-,-,-
O=C1NC(=O)N(c2ccccc2)C(=O)/C1=C\c1ccc([N+](=O)[O-])s1,?,10µM,?,-,?
C=CCn1c(O)c(C(CC)=NCCc2ccccc2)c(=O)[nH]c1=O,-[3.69 µM],89µM,-,-,.
Cc1cc(C(=O)OCC(=O)Nc2sc3c(c2C#N)CCC(C)C3)c2ccccc2n1 (stereo unspecified),-,-,-,-,-
